Measurements taken from PubChem BioAssay (NCI).
Compounds without any hit were thinned out: in the full panel of roughly 83,000, 20% have a hit.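 Method: cells in 96-well plates; compound added at one concentration; 48 h incubation; percent growth measured; values under 10 scored active.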 Unmarked numbers belong to inactive results. The source made the active and inactive calls.

Assays:
Test in all cases: NCI-60 one-dose screen, 48 h (100 = growth as untreated, 0 = no growth, -100 = all killed)
Conditions in all cases: 10 µM unless noted
SR leukemia = system: SR leukemia
RPMI-8226 leukemia = system: RPMI-8226 leukemia
OVCAR-8 ovarian = system: OVCAR-8 ovarian
OVCAR-5 ovarian = system: OVCAR-5 ovarian
OVCAR-4 ovarian = system: OVCAR-4 ovarian
SK-OV-3 ovarian = system: SK-OV-3 ovarian
IGROV1 ovarian = system: IGROV1 ovarian
OVCAR-3 ovarian = system: OVCAR-3 ovarian
HS 578T breast = system: HS 578T breast
NCI/ADR-RES ovarian = system: NCI/ADR-RES ovarian

Row | Structure (SMILES) | growth (SR leukemia) | growth (RPMI-8226 leukemia) | growth (OVCAR-8 ovarian) | growth (OVCAR-5 ovarian) [%] | growth (OVCAR-4 ovarian) [%] | growth (SK-OV-3 ovarian) | growth (IGROV1 ovarian) | growth (OVCAR-3 ovarian) | growth (HS 578T breast) [%] | growth (NCI/ADR-RES ovarian)
1 | NC(=O)C1=C[C@H]2[C@H]3C=C[C@@]2(O)C(=O)O[C@@H]3O1 | 50.7% | 61.8% | 48.8% | 101 | 29.9 | 86.6% | 50.9% | 16.8% | 83.5 | 75.3%
2 | O=C(Nc1cccc(-n2ccc3c(NC(=O)c4ccccc4)nccc32)c1)c1cc(N2CCOCC2)cc(C(F)(F)F)c1 | -14.2% (active) | -42.4% (active) | 2.86% (active) | 19.3 | 83.1 | 5% (active) | 4.25% (active) | -34.8% (active) | – | 7.24% (active)
3 | ClC1c2ccccc2CCc2ccccc21 | 89.2% | 92% | 94.7% | 86.4 | 85.9 | 91.2% | 72.5% | 100% | – | 116%
4 | CC(=O)N[C@@H](CNC(=O)c1cc(NC(=O)c2cc(NC(=O)c3cc(NC(=O)c4nccn4C)cn3C)cn2C)cn1C)CC(=O)Nc1cn(C)c(C(=O)Nc2cc(C(=O)Nc3cc(C(=O)Nc4cc(C(=O)NCCCN(C)CCCNC(=O)c5cccc(C(=O)O)c5)n(C)c4)n(C)c3)n(C)c2)n1 | 77.2% | 105% | 96% | 121 | 64 | 115% | 113% | 102% | – | 87.4%
5 | Cc1cc2nc(-c3c(N)ncc(C#N)c3-c3ccc(Cl)cc3)[nH]c2cc1C | 49.4% | 56% | 38.4% | 83.2 | 56.1 | 75.9% | 46% | 21.8% | – | 53.9%
6 | NN=C(c1ccc(Cl)cc1)c1ccc(Cl)cc1 | 104% | 102% | 104% | 95 | 103 | 105% | 119% | 107% | – | 108%
7 | O=C(Nc1ccc(-n2ccc3c(NC(=O)c4ccccc4)nccc32)cc1)c1cccc(C(F)(F)F)c1 | -2.23% (active) | 6.14% (active) | 30.4% | 52.5 | 108 | 36.2% | 33.3% | 20.9% | – | 19.8%
8 | O=C(Nc1ccc(-n2cc(-c3ccncc3)c(-c3ccc(O)c(Cl)c3)n2)cc1)Nc1cccc(Cl)c1Cl | 74% | 12.7% | 62% | 101 | 78.7 | 81.7% | 77.9% | 55.3% | – | 66.7%
9 | O=[N+]([O-])c1cccc(C2c3ccccc3Oc3ccccc32)c1 | 77.4% | 82.2% | 89.4% | 90.8 | 91 | 84.1% | 76.8% | 91.7% | – | 93.7%
10 | COc1ccc(-c2nn(-c3ccc(NC(=O)Nc4ccc(Cl)c(C(F)(F)F)c4)cc3)cc2-c2ccncc2)cc1Cl | -7.31% (active) | -33.1% (active) | 9.53% (active) | 14.5 | 45.1 | 23.9% | 24.8% | -1.59% (active) | – | 9.1% (active)
11 | c1ccc(OCC[P+](c2ccccc2)(c2ccccc2)c2ccccc2)cc1 | 22.7% | 10.9% | 24.5% | 43.1 | 15.8 | 39.5% | 8.06% (active) | -31.5% (active) | – | 108%
12 | O=C(NCCNc1nccc(-c2c(-c3cccc(O)c3)nc3sccn23)n1)c1cc(N2CCOCC2)cc(C(F)(F)F)c1 | 97.3% | 67% | 78.1% | 101 | 133 | 94% | 80.4% | 107% | – | 103%
